Experimental data as given in PubChem BioAssay AID463173 (ICCB-Longwood Screening Facility, Harvard Medical School, 2010).
Hit rate of the full screen: of about 52,000 compounds, about 4,300 (8.3%) were called active. Only a selection was taken, and actives are over-represented in it overall. Unmarked numbers belong to inactive results. Cut-off read from the data, not from the text of the source: active = survival mostly below about 52% (no sharp cut-off); inactive = mostly above about 56%.

Test system: DeltatarO mutant
Assay: growth inhibition of S. aureus wild type versus tarO mutant, primary screen, teichoic acid synthesis inhibitors, RN4220, OD600 (AID 463173)
Details: OD600, 18 h, active compounds read low, screened at 18.75 µg/mL (by protocol)

With CCOC(=O)c1c(-c2ccccc2)oc2ccc(NS(=O)(=O)c3ccc(C(C)C)cc3)cc12 as the molecule, how does the survival read?
Its survival is 70%.

How did the survival turn out when CCCOc1ccc(-c2nonc2NC(=O)c2oc3ccc(C)cc3c2C)cc1OCCC was run?
The survival was 49%.

For CCc1ccccc1N(C)C(=O)Cn1cnc2sc(C)c(S(=O)(=O)N3CCC(C)CC3)c2c1=O, which survival is on record?
The survival was 71%.

With CCN1c2ccccc2-c2nc(SCC(=O)Nc3cc(C)c(Cl)cc3OC)ncc2S1(=O)=O as the molecule, how does the survival read?
Its survival is 91%.

How did the survival turn out when CCOc1ccc(-n2c(SCC(=O)Nc3cc(C)ccc3C)nc3c([nH]c4ccccc43)c2=O)cc1 was run?
Its survival is 75%.

How did the survival turn out when CCOC(=O)c1cnc2c(C)cc(C)cc2c1Nc1ccccc1OCC was run?
The survival was -1% (active).

With CC1CCN(S(=O)(=O)c2ccc3c(c2)N(CC(=O)O)C(=O)CO3)CC1 as the molecule, how does the survival read?
The survival was 94%.

With CC1(C(=O)C[n+]2cccc(C(N)=O)c2)CCC(=O)O1 (stereo unspecified) as the molecule, how does the survival read?
Its survival is 92%.

How did the survival turn out when O=C(CCC1N=C2c3ccccc3N=C(SCc3cccc(Cl)c3)N2C1=O)N1CCN(c2ccccc2)CC1 (stereo unspecified) was run?
Its survival is 47% (active).

For COc1ccc(OC)c(-c2noc(N3CCN(c4ccc(C(C)=O)cc4)CC3)n2)c1, which survival is on record?
Its survival is 134%.

For O=C(CSc1oc(-c2ccc(F)cc2)nc1S(=O)(=O)c1ccccc1)NC1CCCCC1, which survival is on record?
The survival was 61%.

COc1ccc2oc(=O)cc(CN3CCN(C(=O)c4ccccc4)CC3)c2c1 was tested. Which survival did it give?
The survival was 41% (active).

How did the survival turn out when CCc1cccc(NC(=O)Cn2nc(-c3ccc(OC)cc3)ccc2=O)c1 was run?
Its survival is 83%.

How did the survival turn out when CCOc1ccc(-c2cccc(NS(=O)(=O)c3ccc(Cl)s3)c2)nn1 was run?
The survival was 92%.

For COC(=O)c1ccccc1NC(=O)CN1C(=O)COc2ccccc21, which survival is on record?
The survival was 69%.

For COc1ccc(N(C(=O)COc2ccccc2OC)S(=O)(=O)c2ccc(Cl)cc2)cc1, which survival is on record?
Its survival is 71%.

For COc1ccc(C(=O)Nc2cc(-c3nc4ccccc4s3)ccc2OC)cc1, which survival is on record?
The survival was 19% (active).

Which survival does the source give for CCN(c1ncnc2c1cnn2-c1cc(Cl)ccc1C)C1CCCCC1 here?
The survival was 73%.

CCc1ccccc1NC(=O)COCc1cc(-c2ccco2)on1 was tested. Which survival did it give?
Its survival is 55%.

With Cc1ccc(Cl)cc1N1CCN(C(=O)c2cn(C)c3ccc(S(=O)(=O)N4CCCC4)cc3c2=O)CC1 as the molecule, how does the survival read?
Its survival is 124%.

How did the survival turn out when CC(C)(C)OC(=O)N1CCC(c2c(C(=O)NCc3cccs3)cnn2-c2ccc(F)cc2F)CC1 was run?
Its survival is 72%.

With COc1ccc(CNS(=O)(=O)c2cnc(N)nc2)c(OC)c1 as the molecule, how does the survival read?
Its survival is 83%.

O=C(O)C1C(c2ccccc2)C(C(=O)N2CCCCC2)C1c1ccccc1 (stereo unspecified) was tested. Which survival did it give?
The survival was 101%.

Which survival does the source give for COc1ccc(N2CCN(CC(O)COc3c(OC)cccc3OC)CC2)cc1 (stereo unspecified) here?
The survival was 71%.

With CN(c1ncnc2onc(-c3cccc(Cl)c3)c12)C1CCCCC1 as the molecule, how does the survival read?
Its survival is -17% (active).

CC(C)c1ccc(NC(=O)c2ccc(F)c(S(=O)(=O)N3CCc4ccccc43)c2)cc1 was tested. Which survival did it give?
Its survival is 83%.

For CCOc1ccc(CCNC(=O)C(CC)n2nc(C)c3c(C)n(-c4ccccc4)nc3c2=O)cc1 (stereo unspecified), which survival is on record?
Its survival is 69%.

Which survival does the source give for CCC(=O)N1CCc2cc(OC)c(OC)cc2C1COc1ccc2c(C)cc(=O)oc2c1 (stereo unspecified) here?
Its survival is 136%.

With Cc1ccc(OC(=O)c2cc(-c3ccc(Cl)cc3)on2)c(C)c1 as the molecule, how does the survival read?
Its survival is 92%.

For CC(=O)Nc1ccc(NC(=O)c2cc(-c3ccc4c(c3)OCCO4)on2)cc1, which survival is on record?
The survival was 118%.

With COC(=O)c1ccc(NC(=O)CC2C(=O)N(c3ccc(Cl)cc3)C(=O)N2Cc2cccs2)cc1 (stereo unspecified) as the molecule, how does the survival read?
The survival was 102%.

For Cc1cccc(CC(=O)N2CC(=O)Nc3ccc(C)cc3C2c2ccc(F)cc2)c1 (stereo unspecified), which survival is on record?
Its survival is 50%.

How did the survival turn out when Cc1ccc(C(=O)c2cn(Cc3ccc(F)cc3)c3nc(C)ccc3c2=O)cc1 was run?
The survival was 85%.

Which survival does the source give for O=C(NC1CC(=O)N(c2cccc(F)c2)C1)c1ccc(S(=O)(=O)N2CCOCC2)cc1 (stereo unspecified) here?
The survival was 76%.

How did the survival turn out when COc1cc2ccccc2cc1C(=O)Nc1ccc2oc(-c3ccc(F)cc3Cl)nc2c1 was run?
The survival was 59%.

How did the survival turn out when CCCNC(=O)C1CCN(C(=O)N2CC(C)Oc3ccccc32)CC1 (stereo unspecified) was run?
Its survival is 65%.

Which survival does the source give for CCOC(=O)C1CCN(C(=O)c2nn(-c3ccc(OC)c(Cl)c3)c(=O)c3c2c2ccccc2n3C)CC1 here?
The survival was 76%.

With CCN(C(=O)c1cc2c(s1)-c1ccccc1OC2)c1cccc(C(F)(F)F)c1 as the molecule, how does the survival read?
Its survival is -1% (active).

For Cc1ccc(CSc2ncc(Cl)c(C(=O)Nc3nc4ccc(C)cc4s3)n2)cc1, which survival is on record?
Its survival is 53%.

Which survival does the source give for O=C(NCc1ccco1)C(c1ccccc1)N(C(=O)Cn1nnc2ccccc21)C1CCCC1 (stereo unspecified) here?
The survival was 105%.

How did the survival turn out when COc1ccccc1CNC(=O)c1ccc2c(c1)sc1nc(-c3ccc(F)cc3)cn12 was run?
The survival was 63%.

With CCOc1ccc(Nc2cc(C(=O)NCc3ccccc3Cl)c3ccccc3n2)cc1 as the molecule, how does the survival read?
Its survival is 86%.

For O=C(CSc1nc(-c2ccc(F)cc2)[nH]c1-c1ccc(F)cc1)Nc1ccc2c(c1)OCO2, which survival is on record?
The survival was 97%.

Which survival does the source give for Cc1cc2oc(C(=O)Nc3c(C)n(C)n(-c4ccccc4)c3=O)cc(=O)c2cc1C here?
Its survival is 78%.

CC(C)(C)c1ccc(OCC(=O)Nc2c(C(=O)c3ccc(F)cc3)oc3ccccc23)cc1 was tested. Which survival did it give?
Its survival is 99%.

Which survival does the source give for CCCCOC(=O)c1c(C)oc2ccc(NS(=O)(=O)c3ccc(F)cc3C)cc12 here?
Its survival is 10% (active).

With CCC(=O)N1c2ccccc2CC1C(=O)NCCc1ccc(C)cc1 (stereo unspecified) as the molecule, how does the survival read?
Its survival is 75%.

For O=C(Cn1ncn2c(cc3ccccc32)c1=O)NCc1ccc(F)cc1, which survival is on record?
Its survival is 104%.

How did the survival turn out when O=S(=O)(c1ccc(Cl)cc1)c1nc(-c2ccccc2Br)oc1N1CCOCC1 was run?
Its survival is 59%.

For Cn1c(=O)c(=O)n(C)c2cc(S(=O)(=O)CCC(=O)Nc3ccc(F)cc3)ccc21, which survival is on record?
The survival was 83%.

For CCC(C(=O)Nc1ccc(C(=O)OC)cc1)n1nc(-c2ccc(C)cc2)c2c(c1=O)CCCC2 (stereo unspecified), which survival is on record?
Its survival is 102%.

Which survival does the source give for Cc1oc(-c2cccc(Cl)c2)nc1CN1CCC(C(=O)NC(C)c2ccccc2)CC1 (stereo unspecified) here?
The survival was 85%.

Which survival does the source give for Cc1nn(S(=O)(=O)c2ccc(F)cc2)c(C)c1S(=O)(=O)N1CCCCC1 here?
Its survival is 72%.

How did the survival turn out when Cc1ccc(-c2cc(NC(=O)C(C)Oc3ccccc3F)on2)cc1 (stereo unspecified) was run?
The survival was 33% (active).

With Cc1ccc(CS(=O)(=O)c2ncc(Cl)c(C(=O)Nc3nc4ccc(F)cc4s3)n2)cc1 as the molecule, how does the survival read?
The survival was 9% (active).

Which survival does the source give for O=C(NC1CCCCC1)c1c[nH]c2ccc(S(=O)(=O)Nc3ccccc3F)cc2c1=O here?
The survival was 83%.

Which survival does the source give for CCOC(=O)C1CCN(c2ncnc3c2nnn3C)CC1 here?
Its survival is 37% (active).

With CCC(=O)N1CCc2cc(Br)cc(S(=O)(=O)CCC(=O)N3CCN(c4cccc(C)c4)C(C)C3)c21 (stereo unspecified) as the molecule, how does the survival read?
Its survival is 65%.

COc1ccc(CCNc2nc(-c3ccccc3OC)cc(C(F)(F)F)n2)cc1OC was tested. Which survival did it give?
Its survival is -8% (active).

For Cc1cc2oc(C(=O)N(Cc3ccc(N(C)C)cc3)CC3CCCO3)c(C)c2cc1Cl (stereo unspecified), which survival is on record?
The survival was 65%.

For Cc1cccc(OC(=O)c2snnc2C)c1, which survival is on record?
The survival was 88%.

For CC(C)(C)c1ccc(OCCOCCn2c(-c3ccc(Cl)cc3)nc3ccccc3c2=O)cc1, which survival is on record?
Its survival is 115%.

Which survival does the source give for CCOC(=O)N1CCN(C(=O)c2ccc3c(c2)N(Cc2cccc(Cl)c2)C(=O)c2ccccc2S3=O)CC1 (stereo unspecified) here?
The survival was 102%.

Which survival does the source give for COc1cccc(NC(=O)C2CCN(c3ccc(Sc4ccc(C)cc4)nn3)CC2)c1 here?
Its survival is 49%.

For COc1cc(C2Nc3ccccc3-c3cc(C)nn32)ccc1O (stereo unspecified), which survival is on record?
Its survival is 121%.

CNC(=O)C1CCC(Cn2c(=O)c3sccc3n(CC(=O)Nc3cc(C)cc(C)c3)c2=O)CC1 (stereo unspecified) was tested. Which survival did it give?
Its survival is 70%.

How did the survival turn out when COc1cc(OC)cc(C(=O)Nc2cc(-c3nc4cc(Cl)ccc4o3)ccc2Cl)c1 was run?
Its survival is 71%.

For CCCCS(=O)(=O)CC(O)CSc1nc(-c2ccc(C)cc2)cc(-c2ccccc2)c1C#N (stereo unspecified), which survival is on record?
The survival was 68%.

Cc1ccc(C)c(Cn2c(SCC(=O)NCc3ccccc3)nc3ccccc32)c1 was tested. Which survival did it give?
The survival was 73%.

For COc1ccccc1NC(=O)c1ccccc1NC(=O)c1ccccc1, which survival is on record?
Its survival is 20% (active).

How did the survival turn out when COc1cccc2cc(C(=O)NCCc3c(C)[nH]c4ccc(F)cc34)c(=O)oc12 was run?
The survival was 53%.

CCC(C(=O)NC1CCCC1)N(C(=O)c1snc(C(N)=O)c1N)c1ccccc1 (stereo unspecified) was tested. Which survival did it give?
The survival was 73%.

How did the survival turn out when CCOCCc1nn2c(=O)cc(COC(=O)c3ccc4c(c3)OCO4)nc2s1 was run?
Its survival is 128%.

Which survival does the source give for COc1cc(Cl)c(NS(=O)(=O)c2ccc3c(c2)CC(C)N3C(=O)C2CCC2)c(OC)c1 (stereo unspecified) here?
The survival was 80%.

How did the survival turn out when CCOc1ccc(CCNC(c2nnc(-c3ccccc3)o2)c2ccccc2Cl)cc1OCC (stereo unspecified) was run?
The survival was 1% (active).

How did the survival turn out when CCOc1ccc(C(=O)Nc2ccc(NC(=O)c3ccccc3)cc2)cc1Br was run?
The survival was 85%.

For Cc1cc2n(n1)CCCN2C(=O)Nc1cccc(C)c1C, which survival is on record?
Its survival is 73%.

O=C(Cc1ccccc1)Nc1sc2c(c1C(=O)Nc1ccccc1Cl)CCCC2 was tested. Which survival did it give?
The survival was 31% (active).

With CCN(CC)C(=O)c1sc2c(c1C)c(=O)n(-c1ccc(Cl)c(Cl)c1)c(=O)n2CC(=O)Nc1cccc(OC)c1 as the molecule, how does the survival read?
The survival was 70%.

For Cc1ccc(C)c(N2CCN(C(=O)c3ccc4c(c3)c(C)c(C)n4C)CC2)c1, which survival is on record?
Its survival is 73%.

With CCOC(=O)c1ccc(NC(=O)c2nc(S(=O)(=O)Cc3ccccc3)ncc2Cl)cc1 as the molecule, how does the survival read?
Its survival is -2% (active).

Which survival does the source give for COc1cc(NC(=O)CN(C)S(=O)(=O)c2ccc3c(c2)CCCC(=O)N3)cc(OC)c1OC here?
Its survival is 70%.

For O=C(CSc1nc(Nc2ccc(F)c(F)c2)c2ccccc2n1)c1ccc(Cl)cc1, which survival is on record?
Its survival is 101%.

For O=C(Nc1ccc2oc(-c3cccc4c(Br)cccc34)nc2c1)c1ccc(Br)cc1, which survival is on record?
The survival was 71%.

For CCOc1ccc(NC(=O)Cc2coc3ccc(C)cc23)cc1, which survival is on record?
Its survival is 106%.

Which survival does the source give for COc1ccc(NC(=O)c2cc(C3CC3)nc3c2c(C)nn3-c2ccc(C)cc2)cc1OC here?
Its survival is 144%.

Cc1cc(C)cc(NC(=O)Cn2cc(S(=O)(=O)NC(C)(C)C)c(S(=O)(=O)NC(C)(C)C)c2)c1 was tested. Which survival did it give?
Its survival is 95%.

Which survival does the source give for Cc1ccc(-n2nc3ccc(NC(=O)c4oc5ccc(C)cc5c4C)cc3n2)cc1 here?
The survival was 38% (active).

COc1ccc(C)cc1NC(=O)Cc1ccc(NC(=O)N2CCCCc3ccccc32)cc1 was tested. Which survival did it give?
Its survival is 67%.

Which survival does the source give for COc1ccc(-c2nsc(NC(=O)c3ccccc3Br)n2)cc1 here?
The survival was 34% (active).

CCCc1noc2c1C1=NNC(=O)C1C(C)(C)C2 (stereo unspecified) was tested. Which survival did it give?
The survival was 76%.
